Shown is part of a subset that was picked to be rich in hits.
ST2 inh: inhibitors of human ST2 (IL1RL1) binding to IL-33, primary screen, biochemical, AlphaLISA. Interleukin-1 receptor-like 1 (Homo sapiens), Q01638. AlphaLISA ST2-Fc/biotin-IL-33 interaction, 1 h. inhibition, % for hits at 17 µM. 78,000 tested, 2.3% active; in the data active = inhibition above about 30%
Target sequence (Q01638 whole entry, looked up): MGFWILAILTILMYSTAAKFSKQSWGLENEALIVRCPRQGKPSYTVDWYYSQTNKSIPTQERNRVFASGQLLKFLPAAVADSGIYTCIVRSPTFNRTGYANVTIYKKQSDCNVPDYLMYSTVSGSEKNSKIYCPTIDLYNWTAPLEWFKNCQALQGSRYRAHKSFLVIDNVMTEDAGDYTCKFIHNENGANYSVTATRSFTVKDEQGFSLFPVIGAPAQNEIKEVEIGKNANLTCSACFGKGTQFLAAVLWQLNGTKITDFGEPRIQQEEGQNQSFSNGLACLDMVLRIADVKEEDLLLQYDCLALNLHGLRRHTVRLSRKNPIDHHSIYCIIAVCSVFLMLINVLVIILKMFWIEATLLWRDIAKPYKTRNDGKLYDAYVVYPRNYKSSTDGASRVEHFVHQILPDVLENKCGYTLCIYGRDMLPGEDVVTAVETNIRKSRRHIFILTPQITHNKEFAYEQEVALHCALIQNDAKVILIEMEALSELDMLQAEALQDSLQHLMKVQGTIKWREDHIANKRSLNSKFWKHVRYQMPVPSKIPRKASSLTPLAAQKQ
Of the large screens only hits and unclear results are named; the others gave an inactive call; ! = a repeat was not active.

Cc1nc(S(=O)(=O)c2ccccc2)c(N2CCCCC2)o1	none
CC1(C)C(C=C(Cl)Cl)C1C(=O)Nc1ccc(S(=O)(=O)Nc2nccs2)cc1 (stereo not drawn)	none
O=C(CCSc1nc2ccccc2s1)NC1CCCCC1	none
Cc1ccc(NC(=O)N[C@H]2C[C@@H](c3nc(-c4ccc(OC(F)(F)F)cc4)no3)N(C)C2)cc1	none
CC(=O)c1ccc(NC(=O)N[C@H]2CO[C@H]3[C@@H]2OC[C@H]3OC(=O)Nc2cccc(C(C)=O)c2)cc1	ST2 inh 85.0%
Cn1c(=O)c2c(nc(Oc3ccc4c(c3)OCO4)n2Cc2ccc(Cl)cc2)n(C)c1=O	none
Cc1cccc(N(CC(=O)NCC2CCCO2)S(C)(=O)=O)c1C (stereo not drawn)	none
CC1(C)CC(=O)C2=C(C1)Nc1cc(C(=O)c3ccccc3)ccc1NC2c1cccs1 (stereo not drawn)	none
O=C(O)c1ccc(O)c(C=Nc2ccc(Br)cc2)c1	none
CCC(=O)N1CCc2cc(Br)cc(S(=O)(=O)NCc3cccs3)c21	none
O=C(NCc1ccccc1)Nc1ccc(Cl)cc1	ST2 inh 30%
CC(C)(C)c1ccc(S(N)(=O)=O)cc1	none
COC(=O)C1C(=O)C2=C(CC1C)NC(C)=C(C(=O)OC1CCCCC1)C2c1ccc(OC)cc1 (stereo not drawn)	none
COc1ccc(C(C)(C)C)cc1S(=O)(=O)N1CCNC(C(=O)O)C1 (stereo not drawn)	none
O=C(NCc1cccs1)c1ccc(Cl)cc1[N+](=O)[O-]	none
O=C1C(=O)N(CCN2CCOCC2)C(c2ccc([N+](=O)[O-])cc2)C1=C(O)c1ccccc1 (stereo not drawn)	none
COc1ccc(OCc2cc(C(=O)N(C)C(C)c3nccs3)n[nH]2)c(Cl)c1 (stereo not drawn)	none
CCNC(=O)c1ccc(-c2ccc3ncccc3c2)nc1	none
Cn1c(=O)n(C)c2cc(N=Cc3cccc([N+](=O)[O-])c3)ccc21	none
N#CSC(C#N)Cc1cccc([N+](=O)[O-])c1 (stereo not drawn)	ST2 inh 37.0%
O=S(=O)(c1ccc2c(c1)OCCO2)N1CCC(n2cnc3cccnc32)CC1	ST2 inh 98.0%
O=[N+]([O-])c1ccc(N=Cc2cc(Br)cc(I)c2O)cc1	none
Cc1[nH]nc2c1C(c1cc(Br)cs1)C(C#N)=C(N)O2 (stereo not drawn)	ST2 inh 33.0%
O=[N+]([O-])c1cccc(-c2ncnn2-c2ccc(Br)cc2F)c1	none
CCOC(=O)c1c(NC(=O)CCCn2nc(C)c([N+](=O)[O-])c2C)sc2c1CCCC2	none
Cc1c(Cl)c(C)c([N+](=O)[O-])c(O)c1C=Nc1cccc(C(=O)O)c1	none
CCN(CC)C(=O)c1ccc([N+](=O)[O-])o1	none
CCc1ccc(S(=O)(=O)N(CC)CC)cc1	none
COc1ccc(C2CC(c3cccs3)=NN2S(=O)(=O)c2ccc(C)cc2)cc1 (stereo not drawn)	ST2 inh 32.0%!
COC(=O)CNc1c(-c2ccc(O)c(OC)c2)nc2cnccn12	none
CN(C)c1ccc(CNc2ccc3c(c2)ncn3C)cc1	ST2 inh 46.0%!
COc1ccccc1OCc1cc(C(=O)NC2CCCCCC2)no1	none
CCOC(=O)c1c(NC(=O)c2ccc(S(=O)(=O)N3CCCC3)cc2)sc2c1CCN(C)C2	none
COc1ccc(NC(=O)N[C@H]2CO[C@H]3[C@@H]2OC[C@H]3OC(=O)Nc2ccc(C(C)=O)cc2)cc1	none
COc1cc2c(cc1OC)C(C(=O)NCCN(C)C)C(c1ccccc1F)N(C)C2=O (stereo not drawn)	ST2 inh 32.0%
COc1ccc(C=Nc2ccc(O)cc2)c(OC)c1	ST2 inh 32%
COc1ccc(-n2c(O)c(C=Nc3ccc(OC)c(OC)c3)c3ccccc3c2=O)cc1	none
Oc1ccccc1CN1C[C@H](O)C[C@H]1c1nc(-c2ccc3c(c2)OCO3)no1	none
COc1cc(C(=O)Nc2c(-c3ccc(F)cc3)nc3ccccn23)cc(OC)c1OC	none
Cc1ccc2cc3cc(C(=O)NC(C)C)sc3nc2c1	none
Cc1ccc(NC(=O)CCC(=O)O)c(C)c1	none
O=C(/C=C(/c1ccccc1)N1CCOCC1)c1ccc([N+](=O)[O-])cc1	ST2 inh 39%
Cc1cc(C)c2ccc(NN)nc2c1O	ST2 inh 34.0%
CC1(C)CC(=O)c2cc(OCC(=O)N3CCCC3)ccc2O1	none
CC(=O)c1ccc(NC(=O)c2cccc(Cl)c2)cc1	none
Cc1ccc(/C=c2\sc3nc(-c4ccc(OC(C)C)cc4)nn3c2=O)o1	none
COc1ccc(C2=NN(S(=O)(=O)c3ccccc3)C(c3ccc(C)cc3)C2)cc1OC (stereo not drawn)	none
Cc1cccc(-c2nc3cc([N+](=O)[O-])ccc3o2)c1	none
COc1cc2c3c(c1)C(C)CC(C)(C)N3C(=O)C2=O (stereo not drawn)	ST2 inh 40.0%
Cc1cccc(NC(=O)c2c(-c3ccccc3)noc2C)c1C	none
CC1=C(C(=O)OC2CCCCC2)C(c2cccc(Br)c2)n2nnnc2N1 (stereo not drawn)	none
C#CCN1C(=O)C(O)(CC(=O)c2ccc(-c3ccccc3)cc2)c2ccccc21 (stereo not drawn)	none
